Records with an inconclusive call do not appear. Activity calls are given as the source filed them. The calls were made as follows: active = hit-call score of the fitted dose curve at least 0.9, where 1 is the maximum; inconclusive = response in the unintended direction; inactive = score below 0.9. Where a SMILES comes first, the peptide text is derived from it. Bridges are numbered along the chain shown (N, C = ends). [ ]: non-standard residue; d: D form. hArg = N=C(N)NCCCC[C@H](N)C(=O)O; Mpa = O=C(O)CCS

Cellular tumor antigen p53 (Homo sapiens), sequence (P04637 whole entry, looked up): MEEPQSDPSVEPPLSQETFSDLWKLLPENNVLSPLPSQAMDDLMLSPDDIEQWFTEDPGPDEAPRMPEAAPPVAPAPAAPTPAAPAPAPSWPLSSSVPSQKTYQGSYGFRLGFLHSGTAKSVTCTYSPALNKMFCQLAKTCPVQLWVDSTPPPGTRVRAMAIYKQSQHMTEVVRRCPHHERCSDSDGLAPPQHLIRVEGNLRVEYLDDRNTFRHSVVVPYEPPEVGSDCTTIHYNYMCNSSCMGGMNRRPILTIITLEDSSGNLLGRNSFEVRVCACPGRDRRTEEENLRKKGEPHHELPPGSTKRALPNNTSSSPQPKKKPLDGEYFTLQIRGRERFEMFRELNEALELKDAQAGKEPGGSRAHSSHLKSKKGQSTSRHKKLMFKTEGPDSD

System in the first test: not listed separately
In words: TOX21_p53_BLA_p5_viability: Viability Assessment in the Tox21 HCT-116 p53 Agonism Beta-lactamase Assay, Phase 5 (AID 2283600). An outline of the steps: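 Counter-readout for cytotoxicity: ATP-dependent luminescence from CellTiter-Glo, read in the beta-lactamase wells after 30 min at RT, following a 16 h compound exposure at 37C.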
As to `CCCCCCCC/C=C\CCCCCCCC(=O)OC`, the result was inactive.

For `CC(C)(C)c1ccc(C=O)cc1`, the call was inactive.

For the molecule `CC(C)CCC[C@@H](C)[C@H]1CC(=O)C2=C3CC[C@H]4C[C@@H](O)CC[C@]4(C)[C@H]3CC[C@@]21C`, the molecule was called inactive.

`CC(=O)N[C@@H](CC(=O)N[C@@H](CCC(=O)O)C(=O)O)C(=O)O`: the molecule was classed as inactive.

On to `CCC1NC(=O)c2cc(S(N)(=O)=O)c(Cl)cc2N1` (centres undefined), for which the outcome was inactive.

In the case of `CCCOCC(C)OCC(C)O` (centres undefined), the result was inactive.

As for `OCC(F)(F)F`, the outcome was inactive.

On to `C1=C\CC/C=C\CC/1`, for which the result was inactive.

With `CCCCCC(N)=O`, the call was inactive.

In the case of `CCOc1cc(N)c(Cl)cc1C(=O)NCC1CN(Cc2ccc(F)cc2)CCO1` (centres undefined), the result was inactive.

Consider `CC(C)NCC(O)COc1ccccc1-n1cccc1` (centres undefined), for which the result was inactive.

The target in the next test is Cellular tumor antigen p53 (Homo sapiens) (UniProt P04637). In words: TOX21_p53_BLA_p4_ratio: Tox21 HCT-116 p53 Agonism Beta-lactamase Assay, Ratio, Phase 4 (AID 2283601). An outline of the steps:
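HCT116 cells carrying an inducible beta-lactamase reporter were plated at 4000 cells/well, rested 5 h, then exposed to compounds in DMSO (217-fold dilution) for 16 h at 37C. CCF4-AM substrate was loaded 2 h at room temperature; 460/530 nm emission ratio scored gain-of-signal versus DMSO.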
For `Cc1nc(-c2ccc(Cl)cc2)oc1COC(C)(C)C(=O)O`, the result was inactive.

As for `CCCCCCCC/C=C\CCCCCCCC(=O)OC`, the outcome was inactive.

`O=C(O)CCNC(=O)c1ccccc1`: the result was inactive.

Turning to `CC(C)(C)c1ccc(C=O)cc1`, the result was inactive.

Regarding `CN(C)CC/C=C1\c2ccccc2COc2ccccc21`, the outcome was inactive.

As for `Cc1ccc(C(=O)c2ccc(CC(=O)O)n2C)cc1`, the result was inactive.

In the case of `CC(C)CCC[C@@H](C)[C@H]1CC(=O)C2=C3CC[C@H]4C[C@@H](O)CC[C@]4(C)[C@H]3CC[C@@]21C`, the outcome was inactive.

As to `CC1(C)CO[C@@H](CC(=O)O)CN1`, the result was inactive.

For the molecule `C=CC(=O)OCCOCCOC(=O)C=C`, the outcome was inactive.

In the case of `Nc1c2c(nc3ccccc13)CCCC2O` (centres undefined), the outcome was inactive.

On to `CC(=O)N[C@@H](CC(=O)N[C@@H](CCC(=O)O)C(=O)O)C(=O)O`, for which the outcome was inactive.

Take `CCC1NC(=O)c2cc(S(N)(=O)=O)c(Cl)cc2N1` (centres undefined): the result was inactive.

As for `NC(=O)Cc1cccc(C(=O)c2ccccc2)c1N`, the outcome was inactive.

As for `CCc1c(C)[nH]c2c1C(=O)C(CN1CCOCC1)CC2` (centres undefined), the result was inactive.

For the molecule `NC(=O)[C@@H]1CSSCCC(=O)N[C@@H](CCCCN=C(N)N)C(=O)NCC(=O)N[C@@H](CC(=O)O)C(=O)N[C@H](Cc2c[nH]c3ccccc23)C(=O)N2CCC[C@H]2C(=O)N1` ([Mpa][hArg]GD[dW]PC-NH2; disulfide 1-7), the result was inactive.

`CCOc1ccc2ccccc2c1C(=O)N[C@@H]1C(=O)N2[C@@H]1SC(C)(C)[C@@H]2C(=O)O`: the outcome was inactive.

Consider `OCC(O)CN1CCN(c2ccccc2)CC1` (centres undefined), for which the result was inactive.

With `O=C(O)Cc1csc(-c2ccc(Cl)cc2)n1`, the result was inactive.

With `CCCOCC(C)OCC(C)O` (centres undefined), the result was inactive.

Turning to `CN1[C@@H]2CC[C@H]1CC(OC(=O)c1c[nH]c3ccccc13)C2` (some centres undefined), the result was inactive.

As for `Nc1ccc(Cl)cc1[N+](=O)[O-]`, the result was inactive.

In the case of `O=C1C(CCS(=O)c2ccccc2)C(=O)N(c2ccccc2)N1c1ccccc1` (centres undefined), the outcome was inactive.

Take `NC[C@H]1O[C@H](O[C@H]2[C@H](O)[C@@H](O[C@H]3O[C@H](CO)[C@@H](O)[C@H](N)[C@H]3O)[C@H](N)C[C@@H]2N)[C@H](N)[C@@H](O)[C@@H]1O`: the outcome was inactive.

For `CC(C)C[C@@H](N)C(=O)O`, the outcome was inactive.

Regarding `Cc1ccc(N)cc1[N+](=O)[O-]`, the outcome was inactive.

Regarding `OCC1(CO)COC(C(Cl)(Cl)Cl)OC1`, the outcome was inactive.

For `C1=C\CC/C=C\CC/1`, the outcome was inactive.

`CCCCc1ccc2nc(NC(=O)OC)[nH]c2c1`: the result was inactive.

`CCOCC(O)COc1ccc(NC(=O)CC[S+](C)C)cc1` (centres undefined): the outcome was inactive.

In the case of `CCNC(=O)NCCCOc1cccc(CN2CCCCC2)c1`, the outcome was inactive.

Turning to `C=COCCCCO`, the result was inactive.

Take `CCCCCC(N)=O`: the result was inactive.

As for `C[C@@H](O)C(=O)O`, the result was inactive.

As to `C[C@H]1[C@H](NC(=O)C(=NOC(C)(C)C(=O)O)c2csc(N)n2)C(=O)N1S(=O)(=O)O`, the result was inactive.

As to `CCOc1cc(N)c(Cl)cc1C(=O)NCC1CN(Cc2ccc(F)cc2)CCO1` (centres undefined), the result was inactive.

Turning to `CN1CCN(CCC(=O)N2c3ccccc3Sc3ccc(C(F)(F)F)cc32)CC1`, the result was inactive.

Take `OCCCCCCCl`: the result was inactive.

Regarding `CC(C)NCC(O)COc1ccccc1-n1cccc1` (centres undefined), the result was inactive.

These data come from PubChem BioAssay (EPA / NIEHS).
